Data: PubChem BioAssay (EPA / NIEHS)
A structure can be active in one record and inactive in another. Calls of active or inactive are those of the source. Rule for the calls: active = hit-call score of the fitted dose curve at least 0.9, where 1 is the maximum; inactive = score below 0.9.

Experiment: ATG_GLI_CIS: Attagene CIS-FACTORIAL HepG2 Assay for human Zinc Finger Protein GLI1 (AID 2282945)
Conditions: HepG2, Attagene cis-factorial reporter mRNA, GLI element; actives raise or lower the signal
Procedure: ATG_CIS is a cell-based, multiplexed-readout assay that uses HepG2, a human liver cell line, with measurements taken at 24 hours after chemical dosing in a 24-well plate.ATG_GLI_CIS is one of 52 assay component(s) measured or calculated from the ATG_CIS assay. It is designed to make measurements of mRNA induction, a form of inducible reporter, as detected with fluorescence intensity signals by Reverse transcription polymerase chain reaction (RT-PCR) and Capillary electrophoresis technology.Data from the assay component ATG_GLI_CIS was analyzed into 1 assay endpoint. This assay endpoint, ATG_GLI_CIS, was analyzed with bidirectional fitting relative to DMSO as the negative control and baseline of activity. Using a type of inducible reporter, measures of mRNA for gain or loss-of-signal activity can be used to understand the reporter gene at the transcription factor-level as they relate to the gene GLI1. Furthermore, this assay endpoint can be referred to as a primary readout, because this assay has produced multiple assay endpoints where this one serves a reporter gene function. To generalize the intended target to other relatable targets, this assay endpoint is annotated to the dna binding intended target family, where the subfamily is zinc finger.
Human liver HepG2 cells are transiently transfected with multiple reporter transcription units (MRTUs) in 6-well plates using FuGene 6 reagent (Roche; 3 ml FuGene/1 mg DNA). The MRTU constructs are regulated by a cis-regulating element (promoter). […] A major difference between the CIS and TRANS system is that in CIS activities of endogenous TFs are measured, whereas the TRANS assay evaluates changes in activities of exogenous, chimeric NR-Gal4 proteins. […] At the end of 24 hour incubation, total RNA was isolated using TriZol reagent (Invitrogen). The isolated RNA is then reverse-transcribed using oligo(dT) primer and Mo-MLV reverse transcriptase (Invitrogen) with DNAse I (Ambion) treatment for 30 min. The one-tenth of the produced cDNA was amplified by PCR using Taq DNA polymerase (Invitrogen) and two reporter sequence-specific primers. The PCR products were fluorescently labeled by primer extension with 6-arboxyfluorescein (6-FAM) 5'-labeled reporter sequence-specific primer (2 min at 95 C, 20 s at 68 C and 10 min at 72 C) and these products were digested with 5U of HpaI (New England Biolabs) for 2h at 37 C. The fragments were purified using Qiaquick PCR columns (Qiagen), analyzed on an ABI 3130xL genetic analyzer (Applied Biosystems) with peak positions identified by using a set of X-rhodamine (ROX)-labeled MapMarker1000 molecular weight standards (BioVentures). The raw capillary electrophoresis data was processed using Attagraph software (Attagene).

For `O=C(O)CN(CCCN(CC(=O)O)CC(=O)O)CC(=O)O`, which outcome is on record?
The outcome was “inactive”.

With `CCCC=O` as the compound, how does the outcome read?
The outcome was “inactive”.

Which outcome does the source give for `c1cc[nH]c1` here?
Its outcome is “inactive”.

Which outcome does the source give for `CCCCCCCCC(C)=O` here?
Its outcome is “inactive”.

With `O=C1NS(=O)(=O)c2ccccc21` as the compound, how does the outcome read?
Its outcome is “inactive”.

Which outcome does the source give for `CCCCN(C)C` here?
Its outcome is “inactive”.

For `O=S(=O)(O)c1ccc2cc(O)ccc2c1`, which outcome is on record?
Its outcome is “inactive”.

Which outcome does the source give for `CC(C)(c1ccc(Oc2ccc(N)cc2)cc1)c1ccc(Oc2ccc(N)cc2)cc1` here?
The outcome was “inactive”.

Which outcome does the source give for `Cc1cncc(C)c1` here?
Its outcome is “inactive”.

For `CCCCCCCCCCCC[N+](C)(C)Cc1ccccc1`, which AC50 is on record?
Its AC50 is 16.7 µM (active).

What about the outcome of the same compound?
The outcome was “inactive”.

With `CCCCCCCCCCCC` as the compound, how does the outcome read?
The outcome was “inactive”.

Which outcome does the source give for `O=C1OC(=O)c2cc(-c3ccc4c(c3)C(=O)OC4=O)ccc21` here?
Its outcome is “inactive”.

For `NC(=NCCCCCCN=C(N)/N=C(\N)Nc1ccc(Cl)cc1)/N=C(\N)Nc1ccc(Cl)cc1`, which outcome is on record?
The outcome was “inactive”.

With `Nc1ccc(O)c(C(=O)O)c1` as the compound, how does the outcome read?
Its outcome is “inactive”.

Which outcome does the source give for `CCCCC=O` here?
Its outcome is “inactive”.

With `CCc1cccc(CC)c1NC(=O)C(=O)O` as the compound, how does the outcome read?
Its outcome is “inactive”.

For `CS(=O)(=O)c1ccc([C@@H](CC2CCCC2)C(=O)Nc2cnccn2)cc1Cl`, which outcome is on record?
The outcome was “inactive”.

With `CCCCC(CC)C(=O)OCCOCCOCCOCCOC(=O)C(CC)CCCC` (stereo not given) as the compound, how does the outcome read?
Its outcome is “inactive”.

Which outcome does the source give for `CCCCCCCCCCCCCCCCCC[N+](C)(C)Cc1ccccc1` here?
The outcome was “inactive”.

With `CCCCCCCCCCCCCCC` as the compound, how does the outcome read?
The outcome was “inactive”.

For `C=CC(=O)OCCC(F)(F)C(F)(F)C(F)(F)C(F)(F)C(F)(F)C(F)(F)C(F)(F)C(F)(F)F`, which outcome is on record?
The outcome was “inactive”.

For `O=C1OC2(c3ccccc31)c1cc(I)c(O)c(I)c1Oc1c2cc(I)c(O)c1I`, which outcome is on record?
The outcome was “inactive”.

Which outcome does the source give for `CCCCC(CC)C(=O)O` (stereo not given) here?
The outcome was “inactive”.

With `Cc1ccc(S(=O)(=O)O)cc1` as the compound, how does the outcome read?
The outcome was “inactive”.

For `FC(F)(F)N1C(F)(F)C(F)(F)OC(F)(F)C1(F)F`, which outcome is on record?
The outcome was “inactive”.

With `COC(=O)C(F)(F)C(F)(F)C(F)(F)F` as the compound, how does the outcome read?
Its outcome is “inactive”.

Which outcome does the source give for `O=c1cc(-c2ccccc2)oc2ccc3ccccc3c12` here?
The outcome was “inactive”.

With `CCC(C)c1nccnc1OC` (stereo not given) as the compound, how does the outcome read?
The outcome was “inactive”.

With `O=CC(F)(F)C(F)(F)C(F)(F)F` as the compound, how does the outcome read?
Its outcome is “inactive”.

Which outcome does the source give for `CC(=O)CC(C)C` here?
The outcome was “inactive”.

With `Nc1cc(Cl)c(-c2cc(Cl)c(N)cc2Cl)cc1Cl` as the compound, how does the outcome read?
The outcome was “inactive”.

Which outcome does the source give for `O=C(O)C(F)(F)OC(F)(F)C(F)(F)OC(F)(F)C(F)(F)OC(F)(F)C(F)(F)C(F)(F)C(F)(F)F` here?
The outcome was “inactive”.

With `O=C1c2ccc(O)c(O)c2C(=O)c2c(O)ccc(O)c21` as the compound, how does the outcome read?
The outcome was “inactive”.

With `COC(O)c1ccccc1` (stereo not given) as the compound, how does the outcome read?
The outcome was “inactive”.

With `COc1cccc(O)c1` as the compound, how does the outcome read?
The outcome was “inactive”.

For `CC1CCC(C(=O)O)CC1` (stereo not given), which outcome is on record?
The outcome was “inactive”.

Which outcome does the source give for `COc1ccc(C#N)cc1` here?
The outcome was “inactive”.

With `O=C(NCc1ncc(C(F)(F)F)cc1Cl)c1c(Cl)cccc1Cl` as the compound, how does the outcome read?
Its outcome is “inactive”.

With `CCCCCCCCCCCCCCCC(=O)OC` as the compound, how does the outcome read?
Its outcome is “inactive”.
